# In PubChem BioAssay AID743497 (The Scripps Research Institute Molecular Screening Center, 2014):
# A number with no mark means an inactive call. Calls of active or inactive are those of the source.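 The calls were made as follows: active = IC50 of 10 µM or lower; inactive = IC50 above 10 µM.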
# Assay: binders of r(CAG) RNA repeats, SAR follow-up, biochemical, fluorescence, dose response, MedChem round 1 (AID 743497)
# Settings: r(CAG) RNA 1x1 AA loop, TO-PRO-1 displacement fluorescence
row,SMILES,IC50
1,CCOC(=O)N1CCC(NC(=O)/C=C/c2cn(-c3ccccc3)nc2-c2ccccc2)CC1,> 29.9 µM
2,O=C(/C=C/c1cn(-c2ccccc2)nc1-c1ccccc1)Nc1cc(S(=O)(=O)N2CCCC2)ccc1Cl,> 29.9 µM
3,CS(=O)(=O)Nc1cc(NC(=O)/C=C/c2cn(-c3ccccc3)nc2-c2ccccc2)ccc1F,6.38 µM (active)
4,CCN(c1ccccc1)S(=O)(=O)c1ccc(NC(=O)c2oc3ccc(F)cc3c2C)cc1,> 29.9 µM
5,O=C(/C=C\c1cn(-c2ccccc2)nc1-c1ccc(F)cc1)Nc1ccc(C(=O)O)cc1,2.15 µM (active)
